PubChem BioAssay (NCI)
The panel holds about 79,000 compounds, 15% with a hit somewhere; the sample as a whole holds those more often. Active and inactive are the calls of the source. Rule as the data show it: active = growth inhibition above about 70%; inactive = the rest.

Assays:
[1] = NCI Yeast Anticancer Drug Screen. Data for the rad50 strain (AID 155);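 also: 0% = growth of vehicle-only cultures of the same strain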; details: S. cerevisiae rad50 strain growth inhibition, active compounds read high
Method in brief: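 Inhibition values express reduced yeast growth in compound-treated cultures relative to vehicle-treated controls.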

[2] = NCI Yeast Anticancer Drug Screen. Data for the mec2-1 strain (AID 157); details: S. cerevisiae mec2-1 strain, active compounds read high
Method in brief: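 Compounds were applied to mec2-1 yeast cells. Their growth was then compared with that of vehicle-treated cultures to give growth inhibition.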

[3] = NCI Yeast Anticancer Drug Screen. Data for the sgs1 mgt1 strain (AID 161);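 also: 0% = growth of cultures given vehicle only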; details: S. cerevisiae sgs1 mgt1 strain, active compounds read high
Method in brief: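 Percent growth inhibition was derived by comparing compound-exposed mutant yeast with vehicle-exposed cultures. The strain carries alterations in DNA damage repair.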

[4] = NCI Yeast Anticancer Drug Screen. Data for the cln2 rad14 strain (AID 165);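 also: 0% = growth equal to vehicle treated cultures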; details: S. cerevisiae cln2 rad14 strain, active compounds read high
Method in brief: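 Strain: cln2 rad14 yeast, altered in cell cycle control and DNA damage repair. Read-out: growth inhibition vs vehicle.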

[5] = NCI Yeast Anticancer Drug Screen. Data for the bub3 strain (AID 167); details: S. cerevisiae bub3 mutant strain, active compounds read high
Method in brief: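 Steps: expose the mutant yeast strain to compound; grow alongside vehicle-treated cultures; measure growth; express inhibition against the vehicle cultures.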

[6] = NCI Yeast Anticancer Drug Screen. Data for the mlh1 rad18 strain (AID 175); details: S. cerevisiae mlh1 rad18 strain growth inhibition, active compounds read high
Method in brief: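 A repair-deficient yeast strain is exposed to test compound, and growth is scored relative to vehicle-treated controls.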

[7] = at 5.0 µM (retest, dose inferred, filed as 0.5)
[8] = at 50.0 µM (retest, dose inferred, filed as 5.0)

Measured: growth inhibition

CC(=O)OCC(=O)[C@@]1(O)CC[C@H]2[C@@H]3CCC4=CC(=O)C=C[C@]4(C)[C@@]3(F)[C@@H](O)C[C@@]21C
active: [6]; [8] 71%
inactive: [1]; [7] -27% | [1]; [8] 41% | [1]; at 50.0 µM 0.4% | [2]; [7] 1% | [2]; [8] 16% | [2]; at 50.0 µM -2.8% | [3]; [7] -4% | [3]; [8] 59% | [3]; at 50.0 µM 17.4% | [4]; [7] -6% | [4]; [8] 5% | [4]; at 50.0 µM 66.2% | [5]; [7] -2% | [5]; [8] 51% | [5]; at 50.0 µM 17.6% | [6]; [7] -3% | [6]; at 50.0 µM 15.6%

FC(F)(F)c1[nH]nc(-c2cc3ccccc3o2)c1N=NN1CCOCC1
active: [1]; [7] 99% | [1]; [8] 99% | [1]; at 50.0 µM 99.2% | [2]; [7] 100% | [2]; [8] 99% | [2]; at 50.0 µM 99.5% | [3]; [7] 100% | [3]; [8] 99% | [3]; at 50.0 µM 99.5% | [4]; [7] 99% | [4]; [8] 99% | [4]; at 50.0 µM 99.6% | [5]; [7] 100% | [5]; [8] 99% | [5]; at 50.0 µM 99.5% | [6]; [7] 100% | [6]; [8] 99% | [6]; at 50.0 µM 99.5%

N#CCCN(CCCN1CCOCC1)C(=S)Nc1cccc(C(F)(F)F)c1
active: [3]; at 50.0 µM 71.1%
inactive: [1]; [7] 34% | [1]; [8] 44% | [1]; at 50.0 µM 42.9% | [2]; [7] 23% | [2]; [8] 33% | [2]; at 50.0 µM 35.8% | [3]; [7] 41% | [3]; [8] 37% | [4]; [7] 41% | [4]; [8] 60% | [4]; at 50.0 µM 59.5% | [5]; [7] 49% | [5]; [8] 58% | [5]; at 50.0 µM 49.8% | [6]; [7] 48% | [6]; [8] 61% | [6]; at 50.0 µM 36%

O=c1cc(-c2ccccc2)[nH]c2ccc(N3CCCC3)cc12
inactive: [1]; [7] 17% | [1]; [8] 26% | [1]; at 50.0 µM -26.8% | [2]; [7] 7% | [2]; [8] 9% | [2]; at 50.0 µM -4.35% | [3]; [7] 13% | [3]; [8] 13% | [3]; at 50.0 µM -29.9% | [4]; [7] 0% | [4]; [8] 7% | [4]; at 50.0 µM 7.25% | [5]; [7] 14% | [5]; [8] 6% | [5]; at 50.0 µM -8.65% | [6]; [7] 11% | [6]; [8] 5% | [6]; at 50.0 µM 0.5%

C=C(C)C(=O)OC1CC2=CC(CC3(C)OC3C3OC(=O)C(=C)C13)OC2=O (configuration not stated)
active: [1]; at 50.0 µM 88.8% | [2]; at 50.0 µM 87% | [5]; at 50.0 µM 78.8%
inactive: [1]; [7] 1% | [1]; [8] 19% | [2]; [7] 3% | [2]; [8] 37% | [3]; [7] 4% | [3]; [8] 35% | [3]; at 50.0 µM 57.6% | [4]; [7] 8% | [4]; [8] 15% | [4]; at 50.0 µM 30.5% | [5]; [7] 1% | [5]; [8] 43% | [6]; [7] 4% | [6]; [8] 51% | [6]; at 50.0 µM 50.5%

CCOP(=O)(C=C=C1CCC2[C@@H]3CCc4cc(OC)ccc4C3CC[C@]12C)OCC (some centres not stated)
inactive: [1]; [7] 5% | [2]; [7] -1% | [3]; [7] 3% | [4]; [7] 1% | [5]; [7] 13% | [6]; [7] -7%
active: [1]; [8] 97% | [1]; at 50.0 µM 97.7% | [2]; [8] 99% | [2]; at 50.0 µM 98.3% | [3]; [8] 98% | [3]; at 50.0 µM 98% | [4]; [8] 98% | [4]; at 50.0 µM 97.8% | [5]; [8] 98% | [5]; at 50.0 µM 98% | [6]; [8] 98% | [6]; at 50.0 µM 98%

O=C1CCCc2cc3c(nc21)C(=O)CCC3
inactive: [1]; [7] -8% | [1]; [8] -3% | [1]; at 50.0 µM 14.7% | [2]; [7] -11% | [2]; [8] 0% | [2]; at 50.0 µM 12.6% | [3]; [7] 3% | [3]; [8] 0% | [3]; at 50.0 µM 13.1% | [4]; [7] -7% | [4]; [8] 2% | [4]; at 50.0 µM 47.7% | [5]; [7] -6% | [5]; [8] 1% | [5]; at 50.0 µM 0.6% | [6]; [7] 10% | [6]; [8] -9% | [6]; at 50.0 µM 2.5%

C#CCNCc1ccccc1
active: [3]; at 50.0 µM 89% | [5]; [8] 78% | [5]; at 50.0 µM 76.8%
inactive: [1]; [7] 18% | [1]; [8] 63% | [1]; at 50.0 µM 66.8% | [2]; [7] 18% | [2]; [8] 47% | [2]; at 50.0 µM 35.5% | [3]; [7] 11% | [3]; [8] 63% | [4]; [7] 0% | [4]; [8] 32% | [4]; at 50.0 µM 29.4% | [5]; [7] 5% | [6]; [7] -4% | [6]; [8] 49% | [6]; at 50.0 µM 58.8%

COc1ccc(C2C3=C(CCC(CN(C)C)C3=O)OC3=C2C(=O)C(CN(C)C)CC3)cc1 (configuration not stated)
inactive: [1]; [7] -17% | [1]; [8] -7% | [1]; at 50.0 µM -35.5% | [2]; [7] -3% | [2]; [8] -1% | [2]; at 50.0 µM 4.1% | [3]; [7] -20% | [3]; [8] -5% | [3]; at 50.0 µM -20.6% | [4]; [7] -1% | [4]; [8] 1% | [4]; at 50.0 µM 44.7% | [5]; [7] -17% | [5]; [8] -17% | [5]; at 50.0 µM -3.5% | [6]; [7] -13% | [6]; [8] -7% | [6]; at 50.0 µM 21.1%
